Test results: PubChem BioAssay AID1159580 (chemical genetic matrix, 2015)
About 2,000 (36%) of roughly 5,500 compounds were called active. Roughly 18% stayed inconclusive and do not appear here. Rule as the data show it: active = normalized growth mostly below about 0.91 (no sharp cut-off); inconclusive = no clear call, values can overlap the other calls; inactive = mostly above about 0.92. The list shows a part of the results.

Assay: chemical genetic growth profiling, strain panel (AID 1159580);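 also: tested at 20 µM; growth read once vehicle control cultures reached saturation at 30 °C; 1 = growth at the plate median or of vehicle wells; lower values mean less growth of the strain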
Conditions: S. cerevisiae deletion strains, growth OD
[1] = locus YGR078C, strain PAC10, hits give low values
[2] = locus YJR075W, strain HOC1, hits give low values
[3] = locus YMR263W, strain SAP30, hits give low values
[4] = locus YNL128W, strain TEP1, hits give low values
[5] = locus YNL153C, strain GIM3, hits give low values
[6] = locus YNL322C, strain KRE1, hits give low values
[7] = locus YPL055C, strain LGE1, hits give low values
[8] = locus YPL241C, strain CIN2, hits give low values
[9] = locus YAL013W, strain DEP1, hits give low values
[10] = locus YBR229C, strain ROT2, hits give low values
[11] = locus YDL101C, strain DUN1, hits give low values
[12] = locus YDL134C, strain PPH21, hits give low values
[13] = locus YEL061C, strain CIN8, hits give low values
[14] = locus YHR030C, strain SLT2, hits give low values
[15] = locus YJR043C, strain POL32, hits give low values
[16] = locus YKL190W, strain CNB1, hits give low values
[17] = locus YLR039C, strain RIC1, hits give low values
[18] = locus YLR262C, strain YPT6, hits give low values
[19] = locus YMR307W, strain GAS1, hits give low values

Measured: normalized growth

Cn1cc(C(F)(F)F)nc1-c1ccc(OCC(O)CNCCOc2ccc(O)c(C(N)=O)c2)cc1 (stereo not given)
inactive: locus YAL040C, strain CLN3, hits give low values 0.996 | locus YCL061C, strain MRC1 (second series), hits give low values 1 | locus YDR363W, strain ESC2, hits give low values 1.01 | locus YER002W, strain NOP16, hits give low values 1.04 | [1] 1.01 | [2] 1 | [3] 1.01 | [4] 1.02 | [5] 1.01 | locus YNL175C, strain NOP13, hits give low values 1.05 | locus YNL197C, strain WHI3, hits give low values 1.03 | locus YNL224C, strain SQS1, hits give low values 1.04 | [6] 1.03 | locus YOR083W, strain WHI5 (second series), hits give low values 0.987 | [7] 1.01 | [8] 1

CC(C)(C)c1ccc(CSc2nc(N)cc(=O)[nH]2)cc1
inactive: [9] 0.993 | [10] 1.02 | locus YCL061C, strain MRC1, hits give low values 0.998 | [11] 0.981 | [12] 1.01 | locus YDR150W, strain NUM1, hits give low values 0.949 | [13] 0.995 | [1] 1 | locus YGR229C, strain SMI1, hits give low values 1.01 | [14] 0.988 | locus YHR087W, strain rtc3, hits give low values 0.993 | locus YJL187C, strain SWE1, hits give low values 0.985 | [15] 1.01 | [2] 1.01 | [16] 1.02 | [17] 1.02 | locus YLR058C, strain SHM2 (second series), hits give low values 1.01 | locus YLR085C, strain ARP6, hits give low values 0.898 | [18] 1.09 | locus YML094W, strain GIM5, hits give low values 0.975 | locus YMR219W, strain ESC1, hits give low values 1 | [3] 1.01 | [19] 0.855 | [4] 1.01 | [5] 1.01 | locus YNL298W, strain CLA4 (second series), hits give low values 1.01 | [6] 1 | locus YNR030W, strain Alg12, hits give low values 1.01 | [7] 0.862 | [8] 0.972 | locus YPR135W, strain CTF4, hits give low values 0.949

CC(=O)Oc1cccc(C(=O)O)c1OC(C)=O
inactive: [9] 1.01 | locus YBR021W, strain FUR4, hits give low values 0.987 | [10] 1 | locus YCL029C, strain bik1, hits give low values 1 | locus YDL035C, strain GPR1, hits give low values 1.03 | locus YDL074C, strain BRE1, hits give low values 1.01 | [11] 1.01 | [12] 1.01 | locus YDL185W, strain tfp1, hits give low values 1.02 | locus YDL192W, strain arf1, hits give low values 1.02 | locus YDR101C, strain arx1, hits give low values 0.985 | locus YDR162C, strain NBP2, hits give low values 1.02 | locus YDR318W, strain mcm21, hits give low values 1.01 | locus YDR388W, hits give low values 1.01 | locus YDR502C, strain sam2, hits give low values 1 | [13] 1.01 | locus YER110C, hits give low values 1.02 | locus YER155C, strain BEM2, hits give low values 1 | locus YER167W, strain BCK2, hits give low values 1.01 | locus YGL078C, strain dbp3, hits give low values 1.01 | locus YGL086W, strain mad1, hits give low values 0.997 | locus YGL248W, strain PDE1, hits give low values 1.01 | [1] 1.01 | locus YGR135W, strain pre9, hits give low values 1.04 | locus YGR252W, strain gcn5, hits give low values 1 | [14] 1.01 | locus YHR079C, strain IRE1 (second series), hits give low values 1.01 | locus YHR094C, strain hxt1, hits give low values 1.01 | locus YHR129C, strain ARP1, hits give low values 1.01 | locus YHR200W, strain rpn10, hits give low values 1.02 | locus YIL066C, strain RNR3, hits give low values 1.01 | locus YIL073C, strain SPO22, hits give low values 1.05 | locus YIL125W, strain kgd1, hits give low values 1.01 | locus YIR030C, strain dcg1, hits give low values 1.01 | locus YJL095W, strain BCK1, hits give low values 1.01 | locus YJL134W, strain LCB3, hits give low values 1 | locus YJL168C, strain set2, hits give low values 1.02 | locus YJL187C, strain SWE1 (second series), hits give low values 1.01 | [15] 1.01 | [2] 1.03 | locus YKL009W, strain mrt4, hits give low values 1.03 | locus YKL068W, hits give low values 1.01 | locus YKL085W, strain MDH1 (second series), hits give low values 1.07 | locus YKL085W, strain MDH1, hits give low values 1.07 | [16] 1.01 | locus YKR001C, strain vps1, hits give low values 1.01 | [17] 1.02 | locus YLR058C, strain SHM2, hits give low values 1.01 | locus YLR102C, strain apc9, hits give low values 1.01 | [18] 1.02 | locus YLR268W, strain sec22, hits give low values 1 | locus YLR330W, strain CHS5, hits give low values 1.01 | locus YLR342W, strain FKS1 (second series), hits give low values 1.04 | locus YLR371W, strain rom2, hits give low values 1 | locus YLR418C, strain cdc73, hits give low values 1.01 | locus YML016C, strain PPZ1, hits give low values 1.01 | locus YML032C, strain rad52, hits give low values 1.02 | locus YML124C, strain tub3, hits give low values 1.02 | locus YMR078C, strain ctf18, hits give low values 1.02 | locus YMR223W, strain ubp8, hits give low values 1.04 | [19] 1.07 | locus YNL067W, strain RPL9B, hits give low values 1.01 | [5] 0.997 | locus YNL233W, strain BNI4, hits give low values 1 | locus YNL250W, strain rad50, hits give low values 1.04 | locus YNL271C, strain bni1, hits give low values 1.01 | locus YNL298W, strain CLA4, hits give low values 1.02 | locus YNL307C, strain MCK1, hits give low values 1.02 | [6] 1.01 | locus YNR052C, strain pop2, hits give low values 1.01 | locus YOL006C, strain TOP1, hits give low values 1.06 | locus YOL147C, strain pex11, hits give low values 1.01 | locus YOR061W, strain CKA2, hits give low values 1.01 | locus YOR069W, strain VPS5, hits give low values 1.01 | locus YOR136W, strain idh2, hits give low values 1.01 | locus YOR144C, strain elg1, hits give low values 1.01 | locus YOR184W, strain ser1, hits give low values 1.02 | locus YOR316C, strain cot1, hits give low values 1.01 | locus YPR119W, strain clb2, hits give low values 1.01 | locus YPR141C, strain kar3, hits give low values 1 | locus YPR163C, strain tif3, hits give low values 1.01 | locus YPR167C, strain met16, hits give low values 1.01 | strain wtn01, hits give low values 1.01
